Measured values taken from PubChem BioAssay (Tox21).
Records with an inconclusive call do not appear. Calls of active or inactive are those of the source. Unless noted, calls come from the whole dose curve; as a rule, active = well fitted curve in the direction sought with a large enough effect in the repeat runs; inconclusive = weak or mixed curves; inactive = no such curve, though single readings can be large; an effect the other way counts as inactive or inconclusive.

Legend:
[1] = qHTS assay to identify small molecule agonists of the NFkB signaling pathway (AID 1159509; active = well fitted curve in the direction sought with a large enough effect in the signal ratio in the repeat runs, not every such curve was filed as active; the % refers to the signal ratio; note: series mostly up to about 61 µM)
In short: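 NFkB-bla ME-180 cells with a beta-lactamase reporter under an NF-kB response element were plated overnight, treated with compounds in DMSO for 5 hr at 37 C, then loaded with FRET substrate for 1.5 hr at room temperature.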

[2] = qHTS assay to identify small molecule agonists of the NFkB signaling pathway - cell viability counter screen (AID 1159515; calls by dose curve; note: series mostly up to about 61 µM; nearly all actives have a fitted effect of over 55% in size)
In short: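 NFkB-bla ME-180 cells, 2,000/well, plated overnight at 37 C; compound added for 5 hr at 37 C. Viability read in the same wells as the bla reporter, by CellTiter-Glo luminescence after 30 min at room temperature.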

[3] = qHTS assay to identify small molecule agonists of the endoplasmic reticulum stress response signaling pathway (AID 1159516; active = well fitted activation curve with a large enough effect in the signal ratio in the repeat runs, not every such curve was filed as active; the % refers to the signal ratio)
In short: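 CellSensor ESRE-bla HeLa cells, 1,500 per well, plated overnight, then exposed to compounds for 5 hr at 37 C. Beta-lactamase reporter read with LiveBLAzer B/G FRET substrate after 2 hr at room temperature, 405 nm excitation, 460 and 530 nm emission.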

[4] = qHTS assay to identify small molecule agonists of the endoplasmic reticulum stress response signaling pathway - cell viability counter screen (AID 1159517; calls by dose curve;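 note: HeLa cells carrying an ER stress response element beta-lactamase reporter; series mostly up to about 61 µM; nearly all actives have a fitted effect of over 50% in size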)
In short: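 Counter-screen wells were identical to the reporter wells. Cells were plated at 1,500 per well and dosed for 5 hr, then read for luminescence 30 min after CellTiter-Glo addition.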

[5] = qHTS assay to identify small molecule antagonists of the retinoid-related orphan receptor gamma (ROR-gamma) signaling pathway - cell viability counter screen (AID 1159520); note: nearly all actives have a fitted effect of over 50% in size
In short: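 Tet-on ROR gamma CHO cells were given compounds for 2 hr, then doxycycline hyclate at 1 uM final, and incubated 16 hr at 37 C. Viability was measured as ATP content by CellTiter-Glo luminescence.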

[6] = target: Nuclear receptor ROR-gamma (Homo sapiens) (UniProt P51449); test: qHTS assay to identify small molecule antagonists of the retinoid-related orphan receptor gamma (ROR-gamma) signaling pathway (AID 1159521;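 note: CHO cells with doxycycline inducible ROR-gamma driving an RORE luciferase reporter; top concentration of the series differs between compounds; nearly all actives have a fitted effect of over 50% in size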)
In short: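 Screening format: cell-based luciferase reporter in CHO cells with doxycycline-inducible RORγ. Compound pre-exposure lasts 2 h, doxycycline is 1 uM final, induction runs 16 h at 37 C, and ONE-Glo luminescence is read.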

[7] = qHTS assay to identify small molecule agonists of the AP-1 signaling pathway - cell viability counter screen (AID 1159525; calls by dose curve; note: nearly all actives have a fitted effect of over 55% in size)
In short: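 AP-1-bla ME-180 cells in Opti-MEM with 0.5% dialyzed FBS, compound exposure 5 h at 37 C in 15-point titration. Viability read in the same wells as ATP content by CellTiter-Glo luminescence, normalised to tetra-n-octylammonium bromide and DMSO controls.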

[8] = qHTS assay to identify small molecule agonists of the AP-1 signaling pathway (AID 1159526; calls by dose curve)
[9] = target: Retinoic acid receptor RXR-alpha (Homo sapiens) (UniProt P19793); test: qHTS assay to identify small molecule agonists of the RXR signaling pathway (AID 1159527; calls by dose curve; note: nearly all actives have a fitted effect of over 35% in size)
In short: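 Fluorescence ratio readout (460 vs 530 nm) from GeneBLAzer RXR-alpha HEK 293T cells after 16 hr compound treatment; cells seeded 5 hr beforehand in low-serum, charcoal-stripped medium.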

[10] = qHTS assay to identify small molecule agonists of the RXR signaling pathway - cell viability counter screen (AID 1159529);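 note: HEK 293T cells carrying an RXR-alpha UAS beta-lactamase reporter; series mostly up to about 77 µM; nearly all actives have a fitted effect of over 50% in size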
In short: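 Viability read-out for the RXR-alpha agonist qHTS: luminescent CellTiter-Glo signal after 30 min at RT. HEK 293T bla reporter cells, 2% charcoal-stripped FBS, 16 hr compound incubation; tetraoctyl ammonium bromide as cytotoxic control.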

[11] = qHTS assay to identify small molecule antagonists of the retinoid acid receptor (RAR) signaling pathway - cell viability counter screen (AID 1159551); note: nearly all actives have a fitted effect of over 35% in size
In short: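 C3RL4 RARE-luciferase cells, 1,000/well, incubated overnight, then dosed with compound plus 1 uM retinol (final). After 6 hr at 37 C, viability read by CellTiter-Glo ATP luminescence following 30 min at room temperature.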

[12] = qHTS assay to identify small molecule antagonists of the retinoic acid receptor (RAR) signaling pathway (AID 1159552; note: nearly all actives have a fitted effect of over 50% in size)
In short: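 Using a RARE-driven luciferase construct in C3RL4 cells, retinol at 1 uM final provided the agonist stimulus while compounds were co-applied. After 6 hours at 37 C, luminescence was recorded to flag inhibitors of retinol signaling.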

[13] = qHTS assay to identify small molecule agonists of the retinoic acid receptor (RAR) signaling pathway (AID 1159553)
In short: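 C3RL4 RARE-luciferase cells were seeded at 1,000/well and grown overnight at 37 C, then exposed to compounds for 6 hr at 37 C, 5% CO2. Luciferase reagent was added and luminescence was read after 30 min at room temperature.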

[14] = qHTS assay to identify small molecule antagonists of the estrogen related receptor signaling pathway with the pleiotropic PPARgamma coactivator (PGC) cell viability counter screen (AID 1224822;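 note: series mostly up to about 46 µM; viability read after 17.5 h compound exposure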)
In short: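 PGC/ERR cells rested 6 h, then compound-treated 17.5 h at 37 C. CellTiter-Fluor added for 30 min at 37 C, viability measured by fluorescence intensity.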

[15] = qHTS assay to identify small molecule agonists of the vitamin D receptor (VDR) signaling pathway - cell viability counter screen (AID 743224)
In short: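 VDR-bla cells, 4 h after plating, exposed to compounds for 16 h at 37C; viability then read in the same wells as CellTiter-Glo luminescence after 30 min at room temperature, following the bla FRET read.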

[16] = qHTS assay to identify small molecule antagonists of the vitamin D receptor (VDR) signaling pathway - cell viability counter screen (AID 743225); note: nearly all actives have a fitted effect of over 50% in size
In short: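 In this counter screen, VDR-bla HEK 293T cells receive test compound plus 3 nM final calcitriol for 16 h at 37C. Room-temperature steps of 2 h with the beta-lactamase substrate, then 30 min with CellTiter-Glo, precede the luminescence read.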

[17] = qHTS assay to identify small molecule antagonists of the estrogen related receptor (ERR) signaling pathway (AID 1224819)
In short: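 ERR reporter cell line (NTP) plated at 2,000 cells/well, settled 6 h at 37C/5% CO2, then exposed to LOPAC compounds for 18 h at 37C. One-Glo luciferase luminescence read after 30 min at room temperature.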

[18] = qHTS assay to identify small molecule agonists of the estrogen related receptor (ERR) signaling pathway (AID 1224820)
In short: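 ERR reporter cells (NTP line) plated 2,000/well, incubated 6 h at 37 C/5% CO2, then pinned with compounds in DMSO and held 18 h at 37 C. One-Glo added; luminescence read after 30 min at room temperature.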

[19] = test system: estrogen-related receptor alpha (ERRalpha) with PGC-1alpha coactivator, human; test: qHTS assay to identify small molecule antagonists of the estrogen related receptor signaling pathway with the pleiotropic PPARgamma coactivator (PGC) (AID 1224821; calls by dose curve)
In short: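 Cells engineered for PGC/ERR signalling (line from NTP) were plated 6 h at 37 C/5% CO2, then exposed to DMSO-dissolved compound for 18 h at 37 C. Luciferase activity was read by One-Glo luminescence after 30 min at room temperature.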

[20] = qHTS assay to identify small molecule agonists of the estrogen related receptor signaling pathway with the pleiotropic PPARgamma coactivator (PGC) (AID 1224823)
In short: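 PGC/ERR reporter cells were seeded, rested 6 h at 37 C/5% CO2, then exposed to compounds in DMSO by pin transfer for 18 h at 37 C. Luciferase activity was read as luminescence after One-Glo reagent and 30 min at room temperature.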

Measured: Potency

Sequence of Retinoic acid receptor RXR-alpha (Homo sapiens) (P19793 whole entry, looked up): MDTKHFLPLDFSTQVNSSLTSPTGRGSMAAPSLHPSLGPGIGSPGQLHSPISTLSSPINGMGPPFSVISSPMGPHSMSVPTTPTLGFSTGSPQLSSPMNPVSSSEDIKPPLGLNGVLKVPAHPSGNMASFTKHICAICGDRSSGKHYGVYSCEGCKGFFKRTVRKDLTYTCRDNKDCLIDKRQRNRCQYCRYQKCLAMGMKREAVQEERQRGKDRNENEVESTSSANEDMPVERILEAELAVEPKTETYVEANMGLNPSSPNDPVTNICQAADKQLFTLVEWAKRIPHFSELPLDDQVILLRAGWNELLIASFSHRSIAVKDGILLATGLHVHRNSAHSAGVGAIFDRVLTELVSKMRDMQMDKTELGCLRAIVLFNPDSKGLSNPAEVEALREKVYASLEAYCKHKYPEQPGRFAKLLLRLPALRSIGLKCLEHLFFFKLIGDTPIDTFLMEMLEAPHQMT

Cc1cnc(NC(=O)C2=C(O)c3ccccc3S(=O)(=O)N2C)s1
inactive: [1] | [2] | [3] | [4] | [5] | [6] | [7] | [8] | [9] | [10] | [11] | [12] | [13] | [14]

COc1cc(O)c(C(=O)c2ccccc2)cc1S(=O)(=O)O
inactive: [15] | [1] | [2] | [3] | [4] | [5] | [6] | [7] | [8] | [9] | [10] | [11] | [12] | [13]

COc1ccc(O)cc1
inactive: [15] | [16] | [1] | [2] | [3] | [4] | [5] | [7] | [8] | [9] | [10] | [11]

CC(C)Cc1ccc(C(C)C(=O)O)cc1 (configuration not stated)
inactive: [1] | [2] | [3] | [4] | [5] | [7] | [8] | [9] | [10] | [11] | [12] | [13] | [17] | [18] | [19] | [14] | [20]

CCCCCCCCCCCCCC(=O)OC(C)C
inactive: [15] | [1] | [2] | [3] | [5] | [6] | [7] | [8] | [9] | [10] | [11] | [12] | [13]

CCOC(=O)C(C)(C)Oc1ccc(Cl)cc1
inactive: [15] | [16] | [1] | [2] | [3] | [4] | [5] | [7] | [8] | [9] | [10] | [11] | [17] | [18] | [19] | [14] | [20]

CCn1cc(C(=O)O)c(=O)c2ccc(C)nc21
inactive: [15] | [16] | [1] | [2] | [3] | [4] | [5] | [6] | [7] | [8] | [9] | [10] | [11] | [12] | [13]

NC(=O)c1ccc([N+](=O)[O-])cc1Cl
inactive: [15] | [16] | [1] | [2] | [3] | [4] | [5] | [6] | [7] | [8] | [9] | [10] | [11] | [12] | [13]

COC(=O)C1CCC(C(=O)OC)CC1 (configuration not stated)
inactive: [15] | [16] | [1] | [2] | [3] | [4] | [5] | [7] | [8] | [9] | [10] | [11] | [12] | [13]

CC(=O)c1ccc(S(=O)(=O)NC(=O)NC2CCCCC2)cc1
inactive: [15] | [1] | [2] | [3] | [4] | [5] | [6] | [7] | [8] | [9] | [10] | [11] | [12] | [13] | [14]

CCCCNC(=O)NS(=O)(=O)c1ccc(N)cc1
inactive: [15] | [16] | [1] | [2] | [3] | [4] | [5] | [6] | [7] | [8] | [9] | [10] | [11] | [12] | [13]

CC(C)(C)NCC(O)c1ccc(O)c(CO)c1 (configuration not stated)
inactive: [15] | [16] | [1] | [2] | [3] | [4] | [5] | [7] | [8] | [9] | [10] | [11] | [12] | [13] | [14]

CCCCOC(=O)CCCCCCCCC(=O)OCCCC
inactive: [15] | [1] | [2] | [3] | [4] | [5] | [6] | [7] | [8] | [9] | [10] | [11] | [12] | [13]

CCCCCCCC(=O)OCC(O)CO (configuration not stated)
inactive: [15] | [16] | [1] | [2] | [3] | [4] | [5] | [6] | [7] | [8] | [9] | [10] | [11] | [12] | [13]

C=CC(=O)NC(C)(C)CS(=O)(=O)O
inactive: [15] | [16] | [1] | [2] | [3] | [4] | [5] | [6] | [7] | [8] | [9] | [10] | [11] | [12] | [13]

C=C(C)OC(C)=O
inactive: [15] | [1] | [2] | [3] | [4] | [5] | [6] | [7] | [8] | [9] | [10] | [11] | [12] | [13]

CCOCCO
inactive: [15] | [1] | [2] | [3] | [4] | [5] | [7] | [8] | [9] | [10] | [11] | [12] | [13]
